The text below walks through data of PubChem BioAssay (EPA / NIEHS).

Values joined by “and” are separate entries in the source; they are usually repeats but may differ in a detail not shown here. Equal values may be shown once. More than one record can exist for a structure, and the calls need not agree. Active and inactive are the calls of the source. How the source made its calls: active means hit-call score of the fitted dose curve at least 0.9, where 1 is the maximum; inactive means score below 0.9.

Holding throughout (conditions): mRNA level, 48 h; actives raise or lower the signal
Read-out in experiment [1]: Ezrin (EZR), EZR (gene 7430)
Nature of the experiment: LTEA_HepaRG_EZR: Life Technologies and Expression Analysis (LTEA) Assay for Ezrin (EZR) using HepaRG (AID 2283491). The essentials: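 Differentiated human HepaRG cells, 48 h after plating, were exposed in serum-free induction medium for 48 hours to eight half-log concentrations up to 100 uM in 0.5% DMSO. EZR mRNA was measured by TaqMan qRT-PCR, normalized to ACTB, GAPDH and POLR2A, and fitted bidirectionally against DMSO.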

Read-out in a further experiment: CYP3A5 (gene 1577)
Nature of the experiment: LTEA_HepaRG_CYP3A5: Life Technologies and Expression Analysis (LTEA) Assay for CYP3A5 using HepaRG (AID 2283493). The essentials: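 HepaRG plated 48 h, switched to serum-free induction medium, chemicals added 48 h (max 100 uM, half-log, 0.5% DMSO). RNA isolated; CYP3A5 by TaqMan qRT-PCR. Gain/loss vs DMSO.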

Read-out in experiment [2]: Fatty Acid-Binding Protein 1 (FABP1), FABP1 (gene 2168)
Nature of the experiment: LTEA_HepaRG_FABP1: Life Technologies and Expression Analysis (LTEA) Assay for Fatty Acid-Binding Protein 1 (FABP1) using HepaRG (AID 2283494). In short, it runs like this: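 Differentiated human HepaRG cells exposed 48 h in serum-free induction medium to eight half-log concentrations up to 100 uM (0.5% DMSO), duplicate. FABP1 mRNA by qRT-PCR, normalised to ACTB, GAPDH, POLR2A; bidirectional fitting against DMSO.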

Read-out in experiment [3]: Cytochrome P450 4A22 (Homo sapiens) (UniProt Q5TCH4)
Nature of the experiment: LTEA_HepaRG_CYP4A22: Life Technologies and Expression Analysis (LTEA) Assay for Cytochrome P450 4A22 (CYP4A22) using HepaRG (AID 2283495). On the procedure:
LTEA_HepaRG is a cell based, multiplexed-readout assay that uses HepaRG, a human liver cell line, with measurements taken at 48 hours after chemical dosing on a 96-well plate.LTEA_HepaRG_CYP4A22 is one of 102 assay component(s) measured in the LTEA HepaRG cell culture assay. It is a marker of NR mediated metabolism.Data from the assay component LTEA_HepaRG_CYP4A22 was analyzed into 1 endpoint. This assay endpoint, LTEA_HepaRG_CYP4A22, was analyzed with bidirectional fitting relative to DMSO as the negative control and baseline of activity. Using a type of inducible reporter, measures of mRNA induction for gain or loss-of-signal activity can be used to understand regulation of transcription factor activity. To generalize the intended target to other relatable targets, this assay endpoint is annotated to the cyp intended target family, where the subfamily is xenobiotic metabolism.
A total of 1060 chemcials from the ToxCast library were tested in eight-point concentration-response experiments. Cell culture and cytotoxicity assays were conducted at Thermo Fisher Scientific's Custom Services facility (Madison, WI). A single lot of human HepaRG cells (Thermo Fisher Scientific, Frederick, MD) was used for the cell culture experiments. 96-well format collagen type I coated plates of human HepaRG cells were prepared using established methods. Briefly, cryopreserved HepaRG cells were thawed, plated at a density of approximately 100,000 cells/well in HepaRG Thaw, Plate, and General Purpose media (HPRG770, Thermo Fisher Scientific), and incubated for 48 hours. 0.5% DMSO was selected as vehicle control to balance the requisite need of DMSO in HepaRG cultures to maintain differentiation (for example, baseline metabolism, proportions of hepatocytes vs. cholangiocytes), while enabling further hepatic receptor pathway activation (for example, PXR and CAR) in response to chemical exposure. 48 hours after plating, the culture medium was replaced with HepaRG Serum-Free Incudtion Media. Cells were exposed to each test chemical in duplicate and maintained in CO2 incubators for another 48 hours. Chemical plates were thawed to room temperature and 200x concentrations of treatment groups were prepared. 8-point conentration-reponse curves were made with the highest exposure at 100 uM, followed by half-log dilutions, all in 0.5% DMSO. Each test plate contained variouse controls, induction positive controls (1mM phenobarbital), cytotoxicity positive controls ([…] aflatoxin B1), vehicle controls (0.5% DMSO), and total lysis controls (0.5% DMSO). Cell morphology images were taken using an Essen IncuCyte FLR automated microscope, with six 96-well plates imaged in about 24 minutes. Images were captured and exported and JPEG files. Spent culture media was transfered to black-well plates for the LDH assay, and remaining media was sorted at -80 C for later use. Cells were treated with RLT buffer and frozen until shipped for gene expression analysis. Total RNA was isolated from the cell suspension in 75 uL of Buffer RLT (Qiagen, Germantown, MD 20874) by Quintiles/Expression Analysis (Durham, NC) using a custom isolation procedure. Total RNA from each plate well was transferred to a preamplification plate. Fluidigm's 96.96 Dynamic ArrayTM (Fluidigm, Amsterdam, the Netherlands) technology was used for gene expression analyses by quantitative reverse transcription polymerase chain reaction (qRT-PCR, performed by Quintiles/Expression Analysis, Durham, NC)89. Standard TaqManTM Assays (Applied Biosystems/ThermoFisher Scientific, Foster City, CA) were used to assess the expression of 93 genes selected based on their selectivity and sensitivity to important hepatic receptors known to be modulated by environmental chemicals; importance in human hepatocyte functionality; and hepatotoxicity. […]

Read-out in experiment [4]: Cytochrome P450 7A1 (Homo sapiens) (UniProt P22680)
Nature of the experiment: LTEA_HepaRG_CYP7A1: Life Technologies and Expression Analysis (LTEA) Assay for Cytochrome P450 7A1 (CYP7A1) using HepaRG (AID 2283496). The essentials: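 HepaRG cells plated 48 h, then switched to serum-free induction medium and exposed in duplicate for 48 h to 8-point half-log series from 100 uM in 0.5% DMSO. CYP7A1 mRNA by qRT-PCR (TaqMan), normalized to ACTB/GAPDH/POLR2A; bidirectional fit versus DMSO.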

Read-out in experiment [5]: Glutathione S-Transferase (GSTA2), GSTA2 (gene 2939)
Nature of the experiment: LTEA_HepaRG_GSTA2: Life Technologies and Expression Analysis (LTEA) Assay for Glutathione S-Transferase (GSTA2) using HepaRG (AID 2283497). The essentials:
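Differentiated human HepaRG cells were exposed in duplicate for 48 h in serum-free induction medium, 8 points from 100 uM top in half-log steps, 0.5% DMSO. GSTA2 mRNA was measured by TaqMan qRT-PCR, normalized to ACTB, GAPDH and POLR2A; bidirectional fit versus DMSO.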

Read-out in experiment [6]: Glutamate-cysteine ligase catalytic (GCLC), GCLC (gene 2729)
Nature of the experiment: LTEA_HepaRG_GCLC: Life Technologies and Expression Analysis (LTEA) Assay for Glutamate-cysteine ligase catalytic (GCLC) using HepaRG (AID 2283498). In short, it runs like this: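 Differentiated HepaRG cells exposed 48 h in serum-free induction medium, eight-point half-log series topping at 100 uM in 0.5% DMSO, duplicates. GCLC mRNA by qRT-PCR normalized to ACTB, GAPDH and POLR2A, fitted bidirectionally versus DMSO.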

Read-out in experiment [7]: growth arrest and DNA damage 45 (GADD45G), GADD45G (gene 10912)
Nature of the experiment: LTEA_HepaRG_GADD45G: Life Technologies and Expression Analysis (LTEA) Assay for growth arrest and DNA damage 45 (GADD45G) using HepaRG (AID 2283499). The essentials:
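HepaRG, 48 h exposure, top 100 uM, half-log 8-point series, 0.5% DMSO vehicle, duplicates. Readout: GADD45G transcript by qRT-PCR (Fluidigm array), housekeeping-normalised (ACTB/GAPDH/POLR2A). Bidirectional curve fit vs DMSO baseline.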

Read-out in experiment [8]: Glutamate-cysteine ligase regulatory (GCLM), GCLM (gene 2730)
Nature of the experiment: LTEA_HepaRG_GCLM: Life Technologies and Expression Analysis (LTEA) Assay for Glutamate-cysteine ligase regulatory (GCLM) using HepaRG (AID 2283500). In short, it runs like this: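 Cells were plated, cultured 48 h, switched to serum-free induction medium, then dosed in duplicate for 48 h at eight half-log concentrations up to 100 uM. RNA was then profiled by qRT-PCR; gain or loss versus DMSO was fitted.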

Read-out in experiment [9]: Cytochrome P450 3A7 (Homo sapiens) (UniProt P24462)
Nature of the experiment: LTEA_HepaRG_CYP3A7: Life Technologies and Expression Analysis (LTEA) Assay for CYP3A7 using HepaRG (AID 2283492). The essentials:
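CYP3A7 transcript levels were read by TaqMan qRT-PCR on Fluidigm arrays after 48 h chemical exposure of human HepaRG cells, with housekeeping-gene normalisation. Eight half-log concentrations up to 100 uM in 0.5% DMSO were tested in duplicate.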

By AC50 is commonly meant the concentration giving half of the maximal activity seen.

Chain of Cytochrome P450 3A7 (Homo sapiens) (P24462 whole entry, looked up): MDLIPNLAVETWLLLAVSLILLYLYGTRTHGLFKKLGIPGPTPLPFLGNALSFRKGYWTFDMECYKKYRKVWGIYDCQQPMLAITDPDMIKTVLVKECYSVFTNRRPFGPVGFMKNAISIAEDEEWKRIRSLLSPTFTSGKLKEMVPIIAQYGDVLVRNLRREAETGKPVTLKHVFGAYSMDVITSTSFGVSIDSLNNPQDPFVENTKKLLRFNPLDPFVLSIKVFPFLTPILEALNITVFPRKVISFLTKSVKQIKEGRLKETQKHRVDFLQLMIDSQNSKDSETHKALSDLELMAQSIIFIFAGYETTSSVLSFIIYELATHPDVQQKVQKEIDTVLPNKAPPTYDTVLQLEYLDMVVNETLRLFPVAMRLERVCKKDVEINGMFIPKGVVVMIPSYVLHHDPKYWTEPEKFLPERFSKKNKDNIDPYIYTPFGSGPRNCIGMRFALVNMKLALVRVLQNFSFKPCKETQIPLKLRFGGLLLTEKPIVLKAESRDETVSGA

With `C[C@]12CC[C@@H]3c4ccc(O)cc4CC[C@H]3[C@@H]1CC[C@@H]2O`, the compound was classed as inactive in experiment [1], in experiment [4], in [5], in [6], in experiment [7] and in [8]. The AC50 was 50 µM (active) in the experiment with CYP3A5 (gene 1577), 29 µM (active) in experiment [2] and 50 µM (active) in experiment [3].

For `C=C(C)C(N)=O`, the call (in experiment [1]; in experiment [9]; in the experiment with CYP3A5 (gene 1577); in [2]; in experiment [3]; in experiment [4]) was inactive. For the same compound, the compound was called inactive in experiment [5], in [6], in [7] and in [8].

With `C#C[C@]1(O)CC[C@H]2[C@@H]3CCc4cc(O)ccc4[C@H]3CC[C@@]21C`, the outcome (in experiment [1]; in experiment [9]; in the experiment with CYP3A5 (gene 1577); in experiment [2]; in [3]; in experiment [4]) was inactive. Further, the outcome in experiment [5], in [6] and in [7] was inactive.

As for `CC/C(=C(\c1ccccc1)c1ccc(OCCN(C)C)cc1)c1ccccc1`, the AC50 was 81.4 µM (active) and 50 µM (active) in experiment [1]; 86.7 µM (active) with CYP3A5 (gene 1577); 60 µM (active) and 70.9 µM (active) in [2]; 14.5 µM (active) and 20.7 µM (active) in experiment [3]; 70.2 µM (active) in experiment [5]; 90.5 µM (active) in [7]. The AC50 in experiment [8] is 74 µM (active) and 50 µM (active). Further, the compound was classed as inactive (in [9]; in the experiment with CYP3A5 (gene 1577); in experiment [4]; in experiment [5]; in experiment [6]; in experiment [7]).

For the compound `COC(=O)c1ccc(C(=O)OC)cc1`, the call (in experiment [1]; in experiment [9]; with CYP3A5 (gene 1577); in experiment [2]; in experiment [3]; in experiment [4]) was inactive. For the same compound, the compound was classed as inactive in experiment [5], in [6], in experiment [7] and in experiment [8].

As for `O=C(c1ccc(OCCN2CCCCC2)cc1)c1c(-c2ccc(O)cc2)sc2cc(O)ccc12`, the AC50 in experiment [1] is 50 µM (active); in the experiment with CYP3A5 (gene 1577), 41.4 µM (active); in experiment [2], 50 µM (active); in [5], 69.1 µM (active). The outcome in experiment [9], in experiment [3], in [4], in experiment [6], in experiment [7] and in experiment [8] was inactive.

Turning to `CCCCOCCOCCO`, the call (in [1]; in [9]; with CYP3A5 (gene 1577); in experiment [2]; in experiment [3]; in [4]) was inactive. The outcome in experiment [5], in experiment [6], in experiment [7] and in experiment [8] was inactive.
